The target in assay [1] is human Peripheral-type Benzodiazepine Receptor (PBR), TSPO (gene 706) (UniProt P30536). Nature of the assay: NVS_MP_hPBR: NovaScreen (NVS) Membrane Protein Assay for human Peripheral-type Benzodiazepine Receptor (PBR) (AID 2283331).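 Note: hits reduce radioligand binding relative to DMSO baseline.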 In a few lines:
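Human colonic cell membranes were incubated with test chemical for 1 hour; radioligand binding was measured by filter-based scintillation counting. Primary screen ran in duplicate at 25 uM, with actives followed in concentration series; loss of signal versus DMSO baseline.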

The target in assay [2] is bovine Estrogen Receptor (ER), ESR1 (gene 407238) (UniProt P49884). Nature of the assay: NVS_NR_bER: NovaScreen (NVS) Nuclear Receptor Binding Assay for bovine Estrogen Receptor (ER) (AID 2283345).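 Note: actives lower the bound radioligand count which means they displace the ER ligand.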 In a few lines:
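Displacement of a radioligand from estrogen receptor in bovine uterine membrane preparations; scintillation signal taken at 18 hours, DMSO as baseline. Single-concentration duplicates (25 uM) preceded concentration-response follow-up of actives.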

The target in assay [3] is Estrogen receptor (Homo sapiens) (UniProt P03372). In words: NVS_NR_hER: NovaScreen (NVS) Nuclear Receptor Binding Assay for human Estrogen Receptor (ER) (AID 2283348). In a few lines:
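Cell-free radioligand binding with protein extracted from MCF7 cells; scintillation counting 18 hours after dosing. Loss of signal versus DMSO baseline read as displacement; primary single-concentration screen at 25 uM in duplicate, actives retested in concentration series.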

Assay [4] is described as follows: NVS_IC_rCaBTZCHL: NovaScreen (NVS) Ion Channel Assay for Calcium Channel, Type L, Benzothiazepine Site (CaBTZCHL) (AID 2283337). The essentials:
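Radioligand binding to the benzothiazepine site of L-type Ca channels in rat cortical membranes (cell-free), 1.5 h after dosing; filter-based scintillation counting. Loss of signal relative to DMSO baseline; primary single-concentration screen at 25 uM, actives then run in concentration series.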

In assay [5] the test system is guinea pig Histamine Receptor (H2), gene 100729734. Nature of the assay: NVS_GPCR_gH2: NovaScreen (NVS) G Protein-Coupled Receptor Assay for guinea pig Histamine Receptor (H2) (AID 2283342). In a few lines: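 Radioligand displacement on guinea pig striatal membranes, 1 h after dosing, filter-based scintillation counting; loss of signal versus DMSO. Single-point screen at 25 uM in duplicate, then concentration-response up to 50 uM.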

For assay [6], the target named is Estrogen receptor (Homo sapiens) (UniProt P03372). Nature of the assay: OT_ER_ERaERa_1440: Odyssey Thera (OT) 24-hour HEK293T Protein-Complementation Assay for Estrogen Receptor-alpha/-alpha Homodimer (AID 2283349).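 Note: hits raise fluorescence above DMSO for agonists and antagonists alike.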 In a few lines:
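Readout is the rise in mean fluorescence from reporter fragment complementation when ERα LBD (aa 310-547) units dimerize in HEK293T cells. Measured 24 h after dosing and analysed as increase over DMSO control.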

Assay [7] shares this target. In words: OT_ER_ERaERa_0480: Odyssey Thera (OT) 8-hour HEK293T Protein-Complementation Assay for Estrogen Receptor-alpha/-alpha Homodimer (AID 2283351).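 Note: rise in fluorescence from reassembled reporter fragments on ERα LBD homodimer in nucleus or whole cell.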 In a few lines:
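HEK293T cells stably expressing the human ERα ligand-binding domain (aa 310-547) as a homodimer PCA were dosed with compound for 8 h. Gain of fluorescence intensity versus DMSO vehicle was read by laser scanning cytometry.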

Assay [8] has as its target T1, Estrogen receptor (Homo sapiens) + Estrogen receptor beta (Homo sapiens) (UniProt P03372+Q92731). Nature of the assay: OT_ER_ERaERb_0480: Odyssey Thera (OT) 8-hour HEK293T Protein-Complementation Assay for Estrogen Receptor-alpha/-beta Heterodimer (AID 2283352). The essentials:
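HEK293T protein-fragment complementation assay of ER-alpha/ER-beta LBD heterodimerisation, read 8 h after dosing. Mean nuclear/cytoplasmic fluorescence intensity measured by laser scanning cytometry; gain of signal fitted relative to DMSO.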

For assay [9], the target named is human Androgen Receptor (AR), AR (gene 367) (UniProt P10275). Nature of the assay: NVS_NR_hAR: NovaScreen (NVS) Nuclear Receptor Binding Assay for human Androgen Receptor (AR) (AID 2283332). In a few lines: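 Actives from a duplicate 25 uM single-point screen went on to concentration series. Read-out after 20 h was scintillation counting of displaced radioligand in LnCAP extract, with DMSO as baseline.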

In assay [10] the target is chimpanzee Androgen Receptor (AR), AR (gene 747460) (UniProt O97775). Nature of the assay: NVS_NR_cAR: NovaScreen (NVS) Nuclear Receptor Binding Assay for chimpanzee Androgen Receptor (AR) (AID 2283346). The essentials: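 Cell-free radioligand displacement using receptor protein extracted from Sf9/Sf21 cells; bound radioligand measured by scintillation counting 72 hours after chemical dosing. Loss of signal versus DMSO baseline indicates binding; primary screen single-concentration in duplicate at 25 uM, actives followed in concentration series.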

The target in assay [11] is Androgen Receptor/SRC-1 Co-activator, AR (gene 367) (UniProt P10275). In words: OT_AR_ARSRC1_0960: Odyssey Thera (OT) 16-hour HEK293T Protein-Complementation Assay for Androgen Receptor/SRC-1 Co-activator (AID 2283353).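 Note: actives raise the signal above DMSO so potency reflects increased AR and SRC-1 complex.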 The essentials:
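HEK293T cells stably expressing AR and SRC-1 fused to split Venus YFP fragments via (Gly4Ser)2 linkers were dosed for 16 h. Nuclear/cytoplasmic fluorescence ratio at 488 nm, ≥400 cells per image, fitted for gain of signal versus DMSO.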

For assay [12], the target named is human Peroxisome Proliferator-activated Receptor alpha (PPARa), PPARA (gene 5465) (UniProt Q07869). In words: NVS_NR_hPPARa: NovaScreen (NVS) Nuclear Receptor Binding Assay for human Peroxisome Proliferator-activated Receptor alpha (PPARa) (AID 2283359).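 Note: activity means loss of TR-FRET signal versus DMSO baseline.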 In a few lines: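 Cell-free binding assay with extracted human protein, read by TR-FRET 1 h after chemical dosing. Loss of signal relative to DMSO baseline indicates binding. Primary screen used duplicate single concentration (25 uM); actives followed up in concentration series.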

The next assay has as its system NCBI gene 100848466. Nature of the assay: NVS_NR_bPR: NovaScreen (NVS) Nuclear Receptor Binding Assay for bovine Progextron Receptor (PR) (AID 2283343).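 Note: actives lower bound radioligand signal below DMSO meaning displacement of the label.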 In a few lines: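 Bovine uterine membrane preparation, cell-free; radioligand competitive displacement measured by scintillation counting 18 hours after dosing. Loss of signal versus DMSO baseline indicates binding; primary HTS single concentration 25 uM in duplicate, actives followed in concentration series.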

Assay [13] has as its target rat Glutamate, MK-801 Agonist Site (GluNMDA_MK801), Grin1 (gene 24408) (UniProt P35439). Nature of the assay: NVS_LGIC_rGluNMDA_MK801_Agonist: NovaScreen (NVS) Ligand-Gated Ion Channel Assay for rat Glutamate, MK-801 Agonist Site (GluNMDA_MK801) (AID 2283340). In a few lines:
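Radioligand binding at MK-801 site in rat forebrain membranes, 1.5 h incubation, filter-based scintillation counting. Initially 25 uM in duplicate; actives then run in concentration-response up to 50 uM, fitted for gain of signal versus DMSO.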

A further assay addresses PGR (gene 5241) (UniProt P06401). In words: NVS_NR_hPR: NovaScreen (NVS) Nuclear Receptor Binding Assay for human Progestron Receptor (PR) (AID 2283360). The essentials: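 T47D-derived receptor preparation, cell-free, with tritiated or iodinated radioligand displacement measured by scintillation 18 h post-dosing. Single 25 uM duplicate screen, then concentration series; signal loss relative to DMSO.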

Assay [14] concerns the target Retinoic acid receptor alpha (Homo sapiens) (UniProt P10276). Nature of the assay: NVS_NR_hRAR_Antagonist: NovaScreen (NVS) Nuclear Receptor Binding Assay for human Retinoic Acid Alpha Receptor Antagonism (RAR) (AID 2283358). In a few lines:
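Cell-free TR-FRET binding assay on extracted receptor protein, run in antagonist mode; signal read 2 hours after chemical dosing. Loss of signal was fitted relative to DMSO baseline. Screened at 25 uM in duplicate, actives followed up in concentration series.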

For assay [15], the target named is T1, Estrogen receptor (Homo sapiens) + Estrogen receptor beta (Homo sapiens). In words: OT_ER_ERaERb_1440: Odyssey Thera (OT) 24-hour HEK293T Protein-Complementation Assay for Estrogen Receptor-alpha/-beta Homodimer (AID 2283356).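 Note: heteromer of ER alpha and ER beta binding domains; hits raise reporter fluorescence and both agonists and antagonists give an increase.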 The essentials:
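HEK293T stably expressing a PCA of ER alpha LBD (aa 310-547) and ER beta LBD (aa 263-489). After 24 h compound exposure, mean fluorescence intensity in nucleus (agonists) or nucleus and cytoplasm (antagonists) measured by laser scanning cytometry versus vehicle.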

Values joined by “and” are separate entries in the source; they are usually repeats but may differ in a detail not shown here. Equal entries are not always repeated. Inconclusive results are not listed. A structure can be active in one record and inactive in another. Active and inactive are the calls of the source. Rule for the calls: active = hit-call score of the fitted dose curve at least 0.9, where 1 is the maximum; inconclusive = response in the unintended direction; inactive = score below 0.9.

human Peripheral-type Benzodiazepine Receptor (PBR), TSPO (gene 706), sequence (P30536 whole entry, looked up): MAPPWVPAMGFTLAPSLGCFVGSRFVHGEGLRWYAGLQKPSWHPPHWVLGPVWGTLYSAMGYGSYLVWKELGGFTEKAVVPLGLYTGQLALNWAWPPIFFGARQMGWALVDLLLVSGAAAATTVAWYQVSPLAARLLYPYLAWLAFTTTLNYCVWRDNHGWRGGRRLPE
T1 sequence (P03372 whole entry, looked up, the tested form may be a part): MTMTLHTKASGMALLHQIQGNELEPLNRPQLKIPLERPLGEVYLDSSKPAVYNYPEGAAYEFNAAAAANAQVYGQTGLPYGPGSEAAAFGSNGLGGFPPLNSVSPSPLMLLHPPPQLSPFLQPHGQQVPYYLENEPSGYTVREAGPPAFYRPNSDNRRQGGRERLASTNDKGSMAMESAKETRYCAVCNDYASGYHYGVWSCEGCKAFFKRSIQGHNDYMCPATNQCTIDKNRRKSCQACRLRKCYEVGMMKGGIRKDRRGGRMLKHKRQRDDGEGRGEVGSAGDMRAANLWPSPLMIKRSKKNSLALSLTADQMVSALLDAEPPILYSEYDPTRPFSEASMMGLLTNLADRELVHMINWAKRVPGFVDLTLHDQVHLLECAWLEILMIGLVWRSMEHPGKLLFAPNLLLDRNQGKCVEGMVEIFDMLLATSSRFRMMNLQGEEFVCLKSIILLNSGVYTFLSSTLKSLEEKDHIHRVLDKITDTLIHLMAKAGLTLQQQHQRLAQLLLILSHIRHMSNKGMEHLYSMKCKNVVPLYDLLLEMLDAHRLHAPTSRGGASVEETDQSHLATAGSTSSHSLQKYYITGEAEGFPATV
T1 sequence (Q92731 whole entry, looked up, the tested form may be a part): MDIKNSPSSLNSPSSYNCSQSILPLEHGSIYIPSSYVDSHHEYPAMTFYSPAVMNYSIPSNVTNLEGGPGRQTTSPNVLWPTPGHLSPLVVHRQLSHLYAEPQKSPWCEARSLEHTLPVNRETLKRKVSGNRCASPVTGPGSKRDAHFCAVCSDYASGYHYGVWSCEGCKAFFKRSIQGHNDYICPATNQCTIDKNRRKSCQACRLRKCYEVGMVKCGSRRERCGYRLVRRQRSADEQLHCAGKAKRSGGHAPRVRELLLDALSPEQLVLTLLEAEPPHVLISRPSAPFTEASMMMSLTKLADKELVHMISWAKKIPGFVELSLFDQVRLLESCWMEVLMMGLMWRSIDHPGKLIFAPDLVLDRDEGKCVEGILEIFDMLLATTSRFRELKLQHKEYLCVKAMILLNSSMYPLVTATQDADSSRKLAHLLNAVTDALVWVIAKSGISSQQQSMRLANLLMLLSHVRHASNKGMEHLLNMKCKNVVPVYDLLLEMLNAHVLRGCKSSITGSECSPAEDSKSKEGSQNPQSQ
Estrogen receptor (Homo sapiens), sequence (P03372 whole entry, looked up, the tested form may be a part): as the sequence (P03372 whole entry, looked up, the tested form may be a part) above
bovine Estrogen Receptor (ER), ESR1 (gene 407238), sequence (P49884 whole entry, looked up): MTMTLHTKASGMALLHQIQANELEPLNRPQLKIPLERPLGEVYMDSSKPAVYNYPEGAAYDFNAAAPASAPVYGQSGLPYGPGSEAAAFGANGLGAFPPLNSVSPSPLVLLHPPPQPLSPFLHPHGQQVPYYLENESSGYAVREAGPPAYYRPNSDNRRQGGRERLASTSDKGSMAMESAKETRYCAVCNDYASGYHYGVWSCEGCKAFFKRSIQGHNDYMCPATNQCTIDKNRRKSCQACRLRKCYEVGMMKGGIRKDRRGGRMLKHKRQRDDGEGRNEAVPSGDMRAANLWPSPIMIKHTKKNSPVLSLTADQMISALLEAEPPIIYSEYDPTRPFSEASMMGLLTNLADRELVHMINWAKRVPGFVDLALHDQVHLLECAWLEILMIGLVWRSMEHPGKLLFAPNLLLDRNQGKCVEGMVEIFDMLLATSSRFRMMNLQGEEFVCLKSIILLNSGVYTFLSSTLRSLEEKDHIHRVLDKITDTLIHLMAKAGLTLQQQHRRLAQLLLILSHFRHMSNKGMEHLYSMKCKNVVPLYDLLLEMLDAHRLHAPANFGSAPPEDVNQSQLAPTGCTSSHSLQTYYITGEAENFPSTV
chimpanzee Androgen Receptor (AR), AR (gene 747460), sequence (O97775 whole entry, looked up): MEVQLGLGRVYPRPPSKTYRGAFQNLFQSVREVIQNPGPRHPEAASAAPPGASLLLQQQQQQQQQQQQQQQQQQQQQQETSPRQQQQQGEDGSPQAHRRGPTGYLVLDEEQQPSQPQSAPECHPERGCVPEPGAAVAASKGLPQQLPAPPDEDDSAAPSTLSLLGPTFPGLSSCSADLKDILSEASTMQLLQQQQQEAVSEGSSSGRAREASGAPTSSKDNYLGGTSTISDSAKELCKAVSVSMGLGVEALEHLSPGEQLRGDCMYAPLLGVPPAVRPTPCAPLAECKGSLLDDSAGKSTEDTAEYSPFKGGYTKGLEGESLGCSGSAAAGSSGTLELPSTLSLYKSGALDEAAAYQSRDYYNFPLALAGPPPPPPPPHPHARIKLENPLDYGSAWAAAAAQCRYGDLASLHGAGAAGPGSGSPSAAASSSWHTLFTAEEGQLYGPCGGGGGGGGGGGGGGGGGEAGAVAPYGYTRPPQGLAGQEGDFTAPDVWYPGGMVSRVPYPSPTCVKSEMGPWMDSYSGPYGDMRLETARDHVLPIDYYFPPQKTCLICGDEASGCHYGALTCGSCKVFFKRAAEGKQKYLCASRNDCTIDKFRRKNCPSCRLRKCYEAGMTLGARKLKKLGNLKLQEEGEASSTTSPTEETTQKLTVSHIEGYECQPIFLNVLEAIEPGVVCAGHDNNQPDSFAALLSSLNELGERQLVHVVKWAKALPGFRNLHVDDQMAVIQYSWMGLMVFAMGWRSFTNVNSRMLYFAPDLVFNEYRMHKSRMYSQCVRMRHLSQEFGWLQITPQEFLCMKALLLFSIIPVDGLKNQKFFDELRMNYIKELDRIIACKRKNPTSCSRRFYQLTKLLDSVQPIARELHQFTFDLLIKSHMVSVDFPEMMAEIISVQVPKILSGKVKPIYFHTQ
Androgen Receptor/SRC-1 Co-activator, AR (gene 367), sequence (P10275 whole entry, looked up, the tested form may be a part): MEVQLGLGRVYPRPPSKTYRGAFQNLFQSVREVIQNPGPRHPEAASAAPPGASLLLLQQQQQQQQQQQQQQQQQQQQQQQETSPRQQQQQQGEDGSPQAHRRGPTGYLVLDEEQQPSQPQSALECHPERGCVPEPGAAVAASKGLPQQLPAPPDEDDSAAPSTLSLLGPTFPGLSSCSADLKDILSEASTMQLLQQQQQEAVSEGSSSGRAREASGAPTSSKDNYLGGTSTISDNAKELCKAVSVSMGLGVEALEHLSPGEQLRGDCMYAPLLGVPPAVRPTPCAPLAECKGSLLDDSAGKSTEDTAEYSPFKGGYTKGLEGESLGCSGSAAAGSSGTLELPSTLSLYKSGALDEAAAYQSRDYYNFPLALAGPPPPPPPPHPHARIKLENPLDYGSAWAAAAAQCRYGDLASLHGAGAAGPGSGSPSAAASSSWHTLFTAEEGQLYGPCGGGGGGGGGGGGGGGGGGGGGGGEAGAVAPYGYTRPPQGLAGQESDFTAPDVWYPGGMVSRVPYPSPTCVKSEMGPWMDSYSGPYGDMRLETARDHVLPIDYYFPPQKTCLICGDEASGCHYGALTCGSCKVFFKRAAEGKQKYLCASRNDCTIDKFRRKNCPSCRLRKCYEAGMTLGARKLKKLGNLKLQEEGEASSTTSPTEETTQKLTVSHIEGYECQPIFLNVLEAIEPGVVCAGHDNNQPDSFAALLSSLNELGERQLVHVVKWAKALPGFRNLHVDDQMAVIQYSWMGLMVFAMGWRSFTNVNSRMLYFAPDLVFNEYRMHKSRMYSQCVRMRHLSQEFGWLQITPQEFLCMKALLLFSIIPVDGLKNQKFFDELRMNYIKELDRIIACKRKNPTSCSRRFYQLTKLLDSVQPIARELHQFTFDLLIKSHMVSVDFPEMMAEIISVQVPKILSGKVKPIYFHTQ
human Peroxisome Proliferator-activated Receptor alpha (PPARa), PPARA (gene 5465), sequence (Q07869 whole entry, looked up): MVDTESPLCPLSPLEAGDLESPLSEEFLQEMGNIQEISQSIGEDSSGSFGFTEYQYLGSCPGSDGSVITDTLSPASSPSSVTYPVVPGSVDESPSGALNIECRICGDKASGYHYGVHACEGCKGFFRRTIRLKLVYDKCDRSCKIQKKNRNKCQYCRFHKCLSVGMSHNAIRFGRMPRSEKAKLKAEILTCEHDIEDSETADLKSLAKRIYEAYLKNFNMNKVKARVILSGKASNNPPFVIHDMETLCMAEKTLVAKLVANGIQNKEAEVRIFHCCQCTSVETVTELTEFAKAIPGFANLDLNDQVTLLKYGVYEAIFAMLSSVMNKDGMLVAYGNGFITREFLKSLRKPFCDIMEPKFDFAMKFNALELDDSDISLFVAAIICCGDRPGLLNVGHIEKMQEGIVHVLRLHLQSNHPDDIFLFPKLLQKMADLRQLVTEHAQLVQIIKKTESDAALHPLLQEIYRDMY
human Androgen Receptor (AR), AR (gene 367), sequence (P10275 whole entry, looked up): as the sequence (P10275 whole entry, looked up, the tested form may be a part) above
Retinoic acid receptor alpha (Homo sapiens), sequence (P10276 whole entry, looked up): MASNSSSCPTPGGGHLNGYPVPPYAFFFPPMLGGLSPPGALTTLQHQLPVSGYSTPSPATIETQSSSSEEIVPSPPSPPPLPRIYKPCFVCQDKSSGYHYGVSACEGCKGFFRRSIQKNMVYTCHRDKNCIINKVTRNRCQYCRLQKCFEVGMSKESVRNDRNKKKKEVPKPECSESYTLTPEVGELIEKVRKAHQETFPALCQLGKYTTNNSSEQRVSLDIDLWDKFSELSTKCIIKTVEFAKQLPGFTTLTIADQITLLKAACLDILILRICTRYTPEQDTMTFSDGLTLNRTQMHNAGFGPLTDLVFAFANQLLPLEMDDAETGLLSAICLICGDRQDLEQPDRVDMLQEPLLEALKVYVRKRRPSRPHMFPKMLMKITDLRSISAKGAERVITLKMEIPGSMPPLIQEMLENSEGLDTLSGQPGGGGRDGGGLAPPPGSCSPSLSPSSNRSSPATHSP

As to `O=C(NCc1ncc(C(F)(F)F)cc1Cl)c1c(Cl)cccc1Cl`, in assay [1], the AC50 was 0.00396 µM (active).

In the case of `O=C(c1cc(O)c(O)c(O)c1)c1ccc(O)c(O)c1O`, the outcome in assay [2] and in assay [3] was inactive.

As to `CCCCc1oc2ccccc2c1C(=O)c1cc(I)c(OCCN(CC)CC)c(I)c1`, the figures for the AC50 in [1], in assay [4] and in assay [5] were 5.22 µM (active), 1.81 µM (active) and 9.85 µM (active), respectively. For the same compound, the result in [6], in assay [7] and in assay [8] was inactive.

`CCCCCCCCCCCC[N+](C)(C)CCCCCCCCCCCC`: the result in [2] was inactive. Also, the AC50 in assay [3] was 46.8 µM (active).

As for `CC(C)(c1ccc(Oc2ccc(N)cc2)cc1)c1ccc(Oc2ccc(N)cc2)cc1`, in [9], the AC50 is 9 µM (active). Also, the compound was classed as inactive in assay [10].

For `NC(=NCCCCCCN=C(N)/N=C(\N)Nc1ccc(Cl)cc1)/N=C(\N)Nc1ccc(Cl)cc1`, the AC50 in [1] was 10.3 µM (active); in assay [4], 8.58 µM (active); in assay [3], 9.07 µM (active) and 13.5 µM (active) and 19.2 µM (active); in [11], 9.58 µM (active); in assay [12], 0.178 µM (active). Moreover, the outcome in [2], in [6] and in assay [7] was inactive.

For the compound `c1ccc(CNc2ncnc3c2ncn3C2CCCCO2)cc1` (centres undefined), the result in assay [2] and in [3] was inactive.

For `CCOC(=O)CN[C@@H](C(=O)N1CC[C@H]1C(=O)NCc1ccc(/C(N)=N/O)cc1)C1CCCCC1`, the AC50 in [1] was 1.25 µM (active).

Take `CCCCCCCCCCCCOS(=O)(=O)O`: in the assay on NCBI gene 100848466, the concentration at half-maximal activity (AC50) is 25.5 µM (active).

Turning to `C[C@]12CC[C@@H]3c4ccc(O)cc4CC[C@H]3[C@@H]1CC[C@@H]2OC(=O)CCC1CCCC1`, the results for the AC50 in assay [2] and in [3] were 0.0684 µM (active) and 0.00446 µM (active), respectively.

As to `CCCCCCCCCCCCCCCCCC[N+](C)(C)Cc1ccccc1`, the compound was called inactive in assay [1] and in assay [4].

Consider `N=C(N)c1ccc(OCCCCCOc2ccc(C(=N)N)cc2)cc1`, for which the AC50 is 2.33 µM (active) in [4], 35.8 µM (active) in [13] and 6.98 µM (active) in [5]. Besides, the compound was classed as inactive in assay [2], in [3], in assay [6] and in assay [7].

For `CN(C)c1ccc(C(=C2C=CC(=[N+](C)C)C=C2)c2ccccc2)cc1`, the AC50 in assay [1] is 1.29 µM (active) and 1.63 µM (active).

Turning to `COC1=CC(=O)C[C@@H](C)[C@]12Oc1c(Cl)c(OC)cc(OC)c1C2=O`, the result in [2] was inactive.

With `Clc1ccc(Nc2nnc(Cc3ccncc3)c3ccccc23)cc1`, the AC50 in assay [1] is 1.95 µM (active). The outcome in the assay with PGR (gene 5241) was inactive.

Consider `O=C1OC2(c3ccccc31)c1cc(I)c(O)c(I)c1Oc1c2cc(I)c(O)c1I`, for which, in assay [10], the AC50 is 21.6 µM (active) and the call was inactive. For the same compound, the AC50 in assay [14] is 19.7 µM (active).

On to `Cc1cc(C(=C2C=CC(=Nc3ccc(S(=O)(=O)O)cc3)C=C2)c2ccc(Nc3ccc(S(=O)(=O)O)cc3)cc2)cc(S(=O)(=O)O)c1N`, for which the AC50 in assay [10] was 15.5 µM (active). For the same compound, the outcome in [6], in [7], in [8], in assay [11] and in assay [15] was inactive.

For the origin of these results see PubChem BioAssay (EPA / NIEHS).
